Some test systems named below: NCI-H23 lung; NCI-H226 lung; NCI-H322M lung; HOP-62 NSCLC; NCI-H460 lung; HOP-92 NSCLC; NCI-H522 lung; A549/ATCC NSCLC; 786-0 renal; COLO 205 colon.
Common to all, as to test: NCI-60 one-dose screen, 48 h (100 = growth as untreated, 0 = no growth, -100 = all killed)
What all share (conditions): 10 µM unless noted

Molecules are shown by their SMILES. This is part of a sample that, as a whole, favours compounds with a hit. Of some 83,000 tested, about 20% had one in any assay.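 Activity criterion: percent growth below 10, measured after cells in 96-well plates were exposed to a single compound concentration for 48 hours.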 Values without a mark were called inactive. Calls of active or inactive are those of the source.

For `O=C(Nc1cccc2[nH]c(C(F)(F)F)nc12)c1ccc(-n2cnnn2)cc1`, the growth was 82.1% in the experiment with NCI-H23 lung; 92.2% with NCI-H226 lung; 107% with NCI-H322M lung; 97.6% with HOP-62 NSCLC; 81.9% in the experiment on NCI-H460 lung; 82.5% with HOP-92 NSCLC. Further, the growth with NCI-H522 lung was 57.3%; in the experiment with A549/ATCC NSCLC, 98.1%; in the experiment with 786-0 renal, 106%; in the experiment with COLO 205 colon, 105%.
Take `Cc1ccc(NC(=O)C2CCC(CN3CCN(C)CC3)CC2)cc1Nc1nccc(-c2cccnc2)n1` (stereo not given): the growth is 96.1% in the experiment on NCI-H23 lung; 99.8% in the experiment with NCI-H226 lung; 95.9% in the experiment on NCI-H322M lung; 105% in the experiment with HOP-62 NSCLC; 101% with NCI-H460 lung; 85.5% in the experiment with HOP-92 NSCLC. Moreover, the growth was 129% in the experiment with NCI-H522 lung, 114% with A549/ATCC NSCLC, 98.7% in the experiment with 786-0 renal and 94.4% in the experiment on COLO 205 colon.
Consider `COc1ccc(-c2nc(SCC(=O)Nc3ccc(C(=O)/C=C/c4ccc(Cl)cc4)cc3)[nH]c(=O)c2C#N)cc1`, for which the growth with NCI-H23 lung was 85.4%; in the experiment on NCI-H226 lung, 96.3%; with NCI-H322M lung it was 88.8%; in the experiment with HOP-62 NSCLC it was 100%; in the experiment with NCI-H460 lung, 99.1%; in the experiment on HOP-92 NSCLC, 81.7%. Besides, the growth in the experiment on NCI-H522 lung was 77.4%; with A549/ATCC NSCLC, 101%; in the experiment with 786-0 renal, 105%; in the experiment with COLO 205 colon, 86.8%.
For `O=C(Nc1ccccc1Cl)c1ccc(NC2=C(Cl)C(=O)N(C3CCCCC3)C2=O)cc1`, the growth is -24.1% [30 µM] (active) in the experiment on NCI-H23 lung; 97.1% [30 µM] in the experiment on NCI-H226 lung; 16.2% [30 µM] with NCI-H322M lung; 88.4% [30 µM] in the experiment on HOP-62 NSCLC; 32.8% [30 µM] in the experiment on NCI-H460 lung; -16.8% [30 µM] (active) with HOP-92 NSCLC. For the same molecule, the growth in the experiment on NCI-H522 lung is 70.3% [30 µM]; with A549/ATCC NSCLC, 94% [30 µM]; in the experiment with 786-0 renal, 69.9% [30 µM]; in the experiment on COLO 205 colon, 66.6% [30 µM].
Turning to `O=C1c2c(O)cc(O)cc2-c2c(-c3ccc(O)cc3)oc3cc(O)cc1c23`, the growth is 39.9% in the experiment with NCI-H23 lung; 61.2% in the experiment on NCI-H226 lung; 65.2% in the experiment on NCI-H322M lung; 22.1% in the experiment on HOP-62 NSCLC; 10% with NCI-H460 lung; 44.6% in the experiment on HOP-92 NSCLC. Also, the growth in the experiment with NCI-H522 lung is 11%; in the experiment with A549/ATCC NSCLC it was 43.2%; in the experiment with 786-0 renal, 41.8%; with COLO 205 colon it was 86.2%.
`CNC(=O)c1cc(Oc2ccc(NC(=O)Nc3ccc(Cl)c(OC(F)(F)F)c3)c(F)c2)ccn1`: the growth in the experiment on NCI-H23 lung is 7.09% (active); in the experiment on NCI-H226 lung, 31.5%; in the experiment with NCI-H322M lung, 71.7%; with HOP-62 NSCLC, 39%; in the experiment with NCI-H460 lung, 37.4%; in the experiment with HOP-92 NSCLC, 28.9%. Also, the growth in the experiment with NCI-H522 lung is 5.56% (active); with A549/ATCC NSCLC, 24.7%; in the experiment with 786-0 renal it was 58%; in the experiment with COLO 205 colon, 6.8% (active).
In the case of `CON1C(=O)CC[C@]2(C)[C@H]3CC[C@@H]4C([C@@]5(C)CCC(=O)O5)CC[C@@]4(C)[C@]3(C)CC[C@H]2C1(C)C` (stereo not given in full), the growth is 95.6% in the experiment with NCI-H23 lung; 94.9% in the experiment with NCI-H226 lung; 108% in the experiment on NCI-H322M lung; 98.4% in the experiment on HOP-62 NSCLC; 103% with NCI-H460 lung; 95.3% in the experiment with HOP-92 NSCLC. Also, the growth with NCI-H522 lung was 85.9%; with A549/ATCC NSCLC it was 102%; in the experiment on 786-0 renal, 100%; with COLO 205 colon it was 124%.
Turning to `O=C1NC(=S)N[C@H]1CC(=O)n1cnc2ccccc21`, the growth in the experiment on NCI-H23 lung is 92.3%; with NCI-H226 lung it was 93.6%; with NCI-H322M lung, 105%; with HOP-62 NSCLC, 93%; in the experiment on NCI-H460 lung it was 104%; with HOP-92 NSCLC, 96.1%. The growth in the experiment with NCI-H522 lung is 98.4%; with A549/ATCC NSCLC it was 105%; with 786-0 renal, 102%; in the experiment on COLO 205 colon, 111%.
Regarding `COc1cc2c(cc1O)CC[C@@H]1[C@@H]2CC[C@]2(C)[C@@H](OCCN(C)C)CC[C@@H]12`, the growth is 42.3% in the experiment on NCI-H23 lung; 76.5% in the experiment with NCI-H226 lung; 51.3% in the experiment with NCI-H322M lung; 59.9% in the experiment with HOP-62 NSCLC; 39.6% in the experiment on NCI-H460 lung; 48.6% in the experiment on HOP-92 NSCLC. Besides, the growth was 18.4% in the experiment with NCI-H522 lung, 66.5% in the experiment with A549/ATCC NSCLC, 57.9% in the experiment with 786-0 renal and 58.8% in the experiment with COLO 205 colon.
Take `Cn1ncc2c(=O)nc3c(-c4ccccc4)n[nH]n3c21`: the growth with NCI-H23 lung was 101%; in the experiment with NCI-H226 lung it was 91.9%; in the experiment on NCI-H322M lung it was 80.9%; in the experiment with HOP-62 NSCLC it was 95.5%; in the experiment with NCI-H460 lung, 103%; in the experiment with HOP-92 NSCLC, 116%. Also, the growth with NCI-H522 lung is 73.2%; with A549/ATCC NSCLC it was 101%; in the experiment with 786-0 renal, 99.9%; in the experiment on COLO 205 colon, 119%.
For the molecule `CCOC(=O)C(C)(C#N)C1C=CCCC1` (stereo not given), the growth in the experiment with NCI-H23 lung was 83.3%; with NCI-H226 lung, 97.9%; with NCI-H322M lung, 80.4%; with HOP-62 NSCLC, 89.8%; in the experiment with NCI-H460 lung, 98.8%; in the experiment on HOP-92 NSCLC it was 78.2%. The growth in the experiment on NCI-H522 lung was 104%; in the experiment on A549/ATCC NSCLC, 92.5%; in the experiment on 786-0 renal, 87%; in the experiment with COLO 205 colon, 106%.
`COc1ccc(/C=C\c2cc(OC)c(OC)c(OC)c2)cc1OC(=O)c1cccc(Cn2cc(CCOC(=O)[C@H](N)Cc3cn(C)c4ccccc34)nn2)c1`: the growth with NCI-H23 lung is 29.6%; in the experiment on NCI-H226 lung it was 19.8%; with NCI-H322M lung it was 50.1%; in the experiment with HOP-62 NSCLC, 44.3%; in the experiment with NCI-H460 lung, 1.11% (active); with HOP-92 NSCLC, 61.6%. The growth is 18.9% with NCI-H522 lung, 19.7% in the experiment on A549/ATCC NSCLC, 15.7% in the experiment with 786-0 renal and -54.5% (active) in the experiment with COLO 205 colon.
Take `O=C1OCC2=C1C(c1ccncc1)c1cc3c(cc1N2CCO)OCO3` (stereo not given): the growth with NCI-H23 lung is 99.6%; with NCI-H226 lung it was 102%; in the experiment with NCI-H322M lung it was 98.3%; in the experiment on HOP-62 NSCLC, 93.5%; with NCI-H460 lung, 101%; with HOP-92 NSCLC, 87.6%. Besides, the growth in the experiment with NCI-H522 lung is 91.2%; with A549/ATCC NSCLC, 98.9%; in the experiment on 786-0 renal, 112%; with COLO 205 colon it was 53.1%.

These data come from PubChem BioAssay (NCI).
